Assay outcomes (PubChem)
Sampled rows, rich in hits. Any-hit rate of the full collection: about 17%.
HT1080 IDH1KD tx – HT-1080 IDH1 knockdown cell toxicity (counter line) | HT-1080 IDH1 knockdown viability, ATP luminescence, 48 h | Potency, µM (doses to about 46.1 µM), for the others: at the top dose activity, negative = toxicity, actives largely listed as cytotoxic | actives 2% (n = 360,000);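 note: 0% = DMSO wells and -100% = cell-free medium wells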
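% activity derives from luminescence (CellTiter-Glo), normalised to DMSO and no-cell wells. HT-1080-IDH1KD cells, 750/well, had 48 h compound exposure at 37 °C.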
TDP1 cell CPT – DT40-hTDP1 cell growth loss with CPT. Potency, µM (top dose mostly 46.2 µM), for the others: at the highest dose activity change, negative = growth inhibition, hits mostly inhibitors. AID 686979. chicken DT40 Tdp1-/-;hTDP1 cells + 20 nM CPT, ATP luminescence, 48 h. actives 12% (n = 420,000); note: % is set by controls: 0 for no effect and ±100 for the full control effect; nearly all actives have a fitted effect of over 55% in size
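Cell growth measured by CellTiter-Glo luminescence after a minimum 48 h, 37 C compound exposure with 20 nM CPT in Tdp1-knockout DT40 cells stably expressing hTDP1, seeded 400/well; qHTS titration format.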
TGFb inhibitor – inhibitors of TGF-b signaling. AID 588855. actives 1.2% (n = 410,000). Potency, µM (highest dose often 46.1 µM), inactives show at the highest dose activity, negative = inhibition, most hits filed as inhibitors. HepG2 CAGA-GFP TGF-b/SMAD3 reporter, GFP fluorescence, 18 h; TGF-beta stimulated, 500 pg/mL final; note: % is set by controls: 0 for no effect and ±100 for the full control effect; nearly all actives have a fitted effect of over 65% in size
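Inhibition was scored as loss of TGF-beta-induced (500 pg/mL final, 18 hours, 37 degrees C) GFP in HEPG2 cells carrying a CAGA-GFP reporter, in DMEM with 1% FBS. Well GFP was summed per cell; Activity was normalised to unstimulated and stimulated DMSO wells, then concentration-response fitting.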
TDP1 cell noCPT – qHTS for Inhibitors of human tyrosyl-DNA phosphodiesterase 1 (TDP1): qHTS in cells in absence of CPT; DT40 Tdp1-/- hTDP1 cells, no CPT, ATP luminescence, 48 h; Potency, µM (series often up to 46.2 µM), for inactives: top-dose activity change, negative = growth inhibition, most hits filed as inhibitors; actives 15% (n = 420,000); AID 686978, 2013; note: % is set by controls: 0 for no effect and ±100 for the full control effect; nearly all actives have a fitted effect of over 55% in size
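Chicken DT40 Tdp1-/- cells complemented with human TDP1, screened without camptothecin (DMSO vehicle only), 400 cells/well. Compounds pin-transferred, cells incubated at 37 °C for at least 48 hr. Growth read as ATP-dependent luminescence (CellTiter-Glo, 30 min at RT).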
HT1080NT lethal – kills 2HG-producing HT-1080-NT fibrosarcoma cells. HT-1080-NT fibrosarcoma viability, CellTiter-Glo ATP luminescence, 48 h. Potency, µM (titrated, usually from 46.1 µM), inactives show at the top dose activity, negative = less viability, most hits filed as cytotoxic. actives 1.6% (n = 360,000). AID 686970;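 note: NT is the 2HG producing partner of a matched IDH1 knockdown line; 0% = DMSO-treated cells and -100% = media-only wells without cells; nearly all actives have a fitted effect of over 55% in size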
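Luminescent CellTiter-Glo readout after 48 hours of compound exposure at 37 degrees C defined viability of HT-1080-NT cells. Activity was normalized to DMSO wells and cell-free media wells; concentration-response curves were fitted and assigned curve classes.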
HepG2 tox – HepG2 cytotoxicity, counter-screen for TGF-b inhibitors; AID 588856; actives 0.76% (n = 410,000); Potency, µM (series often up to 46.1 µM), inactives show at the highest dose activity change, negative = cytotoxicity, usual class: cytotoxic; HepG2 CAGA-GFP viability, ATP luminescence, 18 h
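HepG2 CAGA-GFP cells (1000/well, DMEM with 1% FBS) received compound, then TGF-beta at 500 pg/mL final, and were incubated 18 hours at 37 degrees C. Viability was read by CellTiter-Glo luminescence. Media-only wells were set as complete cell-killing and DMSO as no toxicity.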
An asterisk follows results filed as active; ? = inconclusive; · = not tested or not shown; [ ] = another dose, or the depositor's remark. Calls come from the whole dose curve; as a rule, active = well fitted curve in the direction sought with a large enough effect; inconclusive = small, poorly fitted or top-dose-only effect, or another doubt; inactive = no such curve, though single readings can be large; an effect the other way counts as inactive or inconclusive. Potency is the fitted concentration of half-maximal effect.

SMILES | HT1080 IDH1KD tx | TDP1 cell CPT | TGFb inhibitor | TDP1 cell noCPT | HT1080NT lethal | HepG2 tox
C/C(N)=C(/C#N)C(=O)CSc1nc2scc(-c3ccccc3)c2c(=O)n1C | -8.8% | ? | -0.8% | ? | 0.2% | -6.8%
O=C(N/N=C/c1cc([N+](=O)[O-])ccc1O)c1c[nH]c2ccccc12 | 14.6µM* | ? | ? | ? | ? | -31.4%
CCOc1ccccc1NC(=O)C(=O)CC(=O)c1ccc(OC)cc1 | -13.7% | ? | 14.5% | 20.6µM* | -16.2% | -5.0%
CC(=O)Nc1ccccc1-c1nc2ccccc2n(Cc2cccc(Br)c2)c1=O | · | -3.8% | · | ? | · | -5.3%
O=c1c(-c2ccccc2)nc2cnc(N3CCOCC3)nc2n1C[C@H]1CCCO1 | · | 0.3% | · | 12.1% | · | ·
CC1CN(N=Cc2ccc([N+](=O)[O-])o2)C(=N)O1 (stereo not drawn) | -3.3% | 20.6µM* | ? | 18.4µM* | -6.7% | -41.3%
CCOC(=O)C1(Cc2ccccc2)CCCN(C(=O)COc2ccccc2OC)C1 (stereo not drawn) | 0.2% | 23.1µM* | -1.5% | 13µM* | -3.4% | -34.6%
COc1cc2c(cc1OC)C1(O)C(=O)c3ccc(O)c(C(=O)O)c3OC1CO2 (stereo not drawn) | · | ? | · | -8.6% | · | ·
Nc1nc2ccc(Cl)cc2cc1C(=O)NCCc1ccc(Cl)cc1Cl | 1.7% | ? | · | ? | 1.5% | ·
Cc1cc(C)nc(SCC(CSc2nc(C)cc(C)n2)C(=O)O)n1 | 9.2% | 3.0% | -9.2% | -6.6% | 14.4% | -0.3%
COc1ccc(-c2oc3ncn4nc(-c5ccccc5Br)nc4c3c2-c2ccc(OC)cc2)cc1 | · | 5.2% | 3.7% | ? | · | -33.6%
CC(=O)c1ccc(NS(=O)(=O)c2cccc3cccnc23)cc1 | 0.0% | ? | -5.6% | ? | -0.1% | 8.0%
CCN(CC(=O)Nc1c(F)cccc1F)C(=O)C1CC(=O)N(CCc2ccc(OC)c(OC)c2)C1 (stereo not drawn) | 8.2% | -1.1% | -1.7% | -0.8% | 3.8% | -1.6%
Cc1c(/C=N\NC(=O)c2csc3ccccc23)cnn1C | ? | ? | -9.9% | ? | -26.1% | -8.6%
CCOC(=O)N1CCN(c2ccnc3cc(Cl)ccc23)CC1 | -16.3% | ? | -20.4% | 14.6µM* | -5.6% | -21.9%
COc1ccc(Cl)cc1-c1cc(C(=O)NCc2cccs2)[nH]n1 | -27.9% | 11.6µM* | -0.6% | ? | -29.2% | -3.7%
Cc1ccc(Cl)cc1-c1cc(C(=O)NCc2cc(C(F)(F)F)cc(C(F)(F)F)c2)[nH]n1 | ? | ? | 11.2µM* | 20.6µM* | ? | -49.8%
COc1ccc(NC(=O)CCCNC(=O)c2ccc(Cl)cc2)cc1S(=O)(=O)N1CCCCC1 | 1.5% | ? | -1.1% | 20.6µM* | -3.3% | -10.3%
CN(C)c1ccc(/C=C/c2ccc3c4ccccc4ccc3[n+]2-c2ccccc2)cc1 | 5.8µM* | 0.206µM* | ? | 0.164µM* | 11.6µM* | -56.8%
Cc1ccc(N(Cc2cc(=O)[nH]c3ccccc23)C(=O)CCl)c(C)c1 | 5.17µM* | 14.6µM* | 17.8µM* | 14.6µM* | 4.61µM* | 22.4µM*
COc1cccc(NC(=O)CN(C)C(=O)c2ccc3c(c2)C(=O)N(CCC(C)C)C3=O)c1 | 0.0% | -23.0% | -19.6% | -7.3% | -2.1% | -24.7%
COc1ccc(CCNc2ncnc3c2c(-c2ccccc2)cn3-c2cccc(Cl)c2)cc1OC | · | 7.31µM* | -15.1% | 9.2µM* | · | -30.0%
COc1ccc(C(=O)CC(=O)C(=O)Nc2ccc(C)c(Cl)c2)cc1 | 5.0% | ? | 8.3% | 16.4µM* | -9.0% | -23.4%
Cc1c(C)c2ccc(OCC(=O)Nc3ccccc3C(N)=O)cc2oc1=O | 7.8% | 7.0% | ? | -0.3% | 12.8% | -51.9%
Cc1cc(C)c2c(N)c(C(=O)Nc3c(C)n(C)n(-c4ccccc4)c3=O)sc2n1 | 0.9% | 27.4% | -14.8% | 25.8% | -2.1% | 1.2%
SMILES | HT1080 IDH1KD tx | TDP1 cell CPT | TGFb inhibitor | TDP1 cell noCPT | HT1080NT lethal | HepG2 tox
Clc1ccc(CSc2nnc(-c3cccnc3)n2Cc2ccco2)c(Cl)c1 | -0.3% | ? | 0.0% | ? | 3.6% | -36.7%
O=C(NCCc1ccccc1)C1CCC(CNc2nc(=S)[nH]c3ccccc23)CC1 (stereo not drawn) | 2.8% | ? | -19.1% | ? | 4.9% | -15.4%
Cc1ccc(S(=O)(=O)Nc2ccc3[nH]c(=O)sc3c2)cc1C | · | ? | -26.7% | 16.4µM* | · | -27.8%
CN1C(=O)/C(=C\c2ccccc2F)Sc2ccc(C(=O)NC3CCN(Cc4ccccc4)CC3)cc21 | 16.4µM* | 18.4µM* | ? | 23.1µM* | 20.6µM* | -97.5%
O=c1c2c3c(sc2nc(NCCO)n1CCc1ccccc1)CCCCC3 | ? | 5.8µM* | ? | 4.11µM* | -28.4% | -21.3%
c1ccc(NN(Cc2ccncc2)c2ccccc2)cc1 | 0.5% | -23.8% | -11.3% | ? | -0.8% | -26.7%
CCCCN(CCCC)CC(O)c1cc(Cl)cc2c1-c1ccc(Cl)cc1/C2=C/c1ccc(Cl)cc1 (stereo not drawn) | · | 3.2% | · | -18.3% | · | ·
CC1(C)CC(=O)c2c(O)cc(OCC(=O)N3CCN(c4ccc(F)cc4)CC3)cc2O1 | -5.3% | ? | 1.8% | ? | -0.1% | -13.3%
CCOC(=O)Cc1nnc(NC(=O)c2ccccc2OC)s1 | 2.4% | -2.6% | -13.8% | -20.2% | 17.2% | 12.7%
COc1ccc(-c2cc(C(C)=O)c(C)n2CCC(=O)Nc2ccc(C)c(Cl)c2)cc1 | · | 14.6µM* | -16.0% | 18.4µM* | · | -29.8%
CCOC(=O)c1ccc(NC(=O)CN2C(=O)C(C)SC(C)C2=O)cc1 (stereo not drawn) | 0.1% | -0.2% | -8.8% | -6.6% | 4.5% | 1.1%
O=C(c1nnsc1S(=O)(=O)c1ccc(Cl)cc1)N1CCOCC1 | ? | 2.31µM* | ? | 2.91µM* | 14.6µM* | 12.6µM*
Cc1cc(CN(Nc2ccccc2)c2ccccc2)cc(C)n1 | -4.1% | ? | -3.8% | 14.6µM* | -4.8% | -11.7%
CC1(C)CC(=O)C(N=Nc2cccc([N+](=O)[O-])c2)=C(O)C1 | -1.9% | -2.7% | 3.1% | -28.8% | -7.8% | -8.3%
